Records with an inconclusive call do not appear. Unmarked numbers belong to inactive results. Activity calls are given as the source filed them. Calls follow the shape of the dose curve; as a rule, active = well fitted inhibition curve with a large enough effect; inconclusive = small, poorly fitted or top-dose-only effect; inactive = flat fitted curve, though single readings scatter. Where a SMILES comes first, the peptide text is derived from it. The star is where a group is joined. AFC = O=c1cc(C(F)(F)F)c2ccc(N*)cc2o1
Experiment: P-glycoprotein substrates identified in KB-8-5-11 adenocarcinoma cell line, qHTS therapeutic library screen (AID 1346987); also: nearly all actives have a fitted effect of over 65% in size
Settings: KB-8-5-11 (P-gp overexpressing) viability, CellTiter-Glo, 72 h; series mostly up to 44.5 µM; activity change, negative = cytotoxicity: at the top concentration
Method in brief: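 P-gp-mediated resistance screen: KB-8-5-11 cells treated 72 h with compounds in dose-response. CellTiter-Glo viability.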
% is scaled to controls: 0 for no effect and ±100 for the full control effect; potency is read from the fitted curve at half-maximal effect.

| Structure (SMILES) | outcome | activity change, negative = cytotoxicity | Potency |
| --- | --- | --- | --- |
| C[C@@H]1O[C@@H](O[C@@H]2[C@@H](O)[C@H](O[C@@H]3[C@@H](O)[C@@H](O)[C@H](O[C@H]4[C@H](OC(=O)[C@]56CCC(C)(C)C[C@H]5C5=CCC7[C@@]8(C)C[C@H](O)[C@H](O[C@@H]9O[C@H](C(=O)O)[C@@H](O)[C@H](O)[C@H]9O)[C@@](C)(CO)C8[C@H](O)C[C@@]7(C)[C@]5(C)CC6)OC[C@H](O)[C@@H]4O)O[C@H]3C)OC[C@H]2O)[C@H](O)[C@H](O)[C@H]1O (stereo not given in full) | inactive [at 9.29 µM] |  |  |
| COc1cc(/C=C/C(=O)OC(C)(C)C(OC2OC(CO)C(O)C(O)C2O)C(=O)OCc2ccc(OC3OC(CO)C(O)C(O)C3O)cc2)ccc1O (stereo not given) | inactive [at 17.3 µM] |  |  |
| COc1cc(/C=C/C(=O)OC2CC(OC(C)=O)C(OC(C)=O)C3C2CCC2C(=O)OC(c4ccoc4)CC23C)ccc1O[C@@H]1O[C@H](CO)[C@@H](O)[C@H](O)[C@H]1O (stereo not given in full) |  | -12.1% [at 17.3 µM] |  |
| O=C1NC(Cc2ccc(O)cc2)C(=O)N2CCCC12 (stereo not given) |  | 3.23% |  |
| NCc1ccc(OCCCc2sc(-c3ccc4c(c3)/C(=N/Nc3nc5ccccc5s3)CCC4)nc2C(=O)O)cc1 |  | -26.6% |  |
| CC(O)C(O)/C=C/C=C/C(=O)O[C@@H]1C=C2COC(=O)[C@]2(O)[C@@]2(C)CCCC(C)(C)C12 (stereo not given in full) |  | 2.92% [at 17.3 µM] |  |
| CC(C)N(C[C@H]1O[C@@H](n2cnc3c(N)ncnc32)[C@H](O)[C@@H]1O)C1CC(CCc2nc3ccc(C(C)(C)C)cc3[nH]2)C1 (stereo not given in full) |  | 5.83% |  |
| OC[C@H]1O[C@@H](n2cnc3c2NC=NC[C@H]3O)C[C@@H]1O |  |  | inactive |
| COc1cc(/C=C/C(=O)OC2CC3CCC2(C)C3(C)C)ccc1O (stereo not given) |  | 7.16% |  |
| C/C=C(\C)C(=O)O[C@H]1[C@@H](O[C@]2(COC(=O)CC(C)C)O[C@H](COC(=O)C(C)C)[C@@H](OC(C)=O)[C@@H]2O)O[C@H](COC(C)=O)[C@@H](O)[C@@H]1O | inactive [at 17.3 µM] |  |  |
| CON(C)C(=O)N1N=C(c2cc(F)ccc2F)S[C@@]1(CCCN)c1ccccc1 |  |  | 164 nM (active) |
| CC1(C)CC(=O)N(CCCCN2CCN(c3ncccn3)CC2)C(=O)C1 |  | -6.57% |  |
| COc1cc(C)c(C(=O)O[C@H]2[C@@H](O)[C@H](n3ccc(=O)[nH]c3=O)O[C@@H]2CO)c(OC)c1 |  | 7.34% [at 17.3 µM] |  |
| CC(=O)N[C@@H](CC(C)C)C(=O)N[C@@H](CCC(=O)O)C(=O)N[C@@H](CCC(=O)O)C(=O)N[C@@H](CC(=O)O)C(=O)Nc1ccc2c(C(F)(F)F)cc(=O)oc2c1 (Ac-LEED-{AFC}) |  | 0.209% |  |
| C=CCc1ccc(O[C@@H]2O[C@H](CO[C@@H]3O[C@H](CO)[C@@H](O)[C@H](O)[C@H]3O)[C@@H](O)[C@H](O)[C@H]2O)c(O)c1 |  | 3.43% [at 17.3 µM] |  |
| C[C@@H]1C(=O)O[C@H]2[C@H]1CC[C@@]1(C)C(=O)C=C[C@](C)(O)[C@H]21 | inactive |  |  |
| C/C=C(\C)C(=O)O[C@@H]1CC2[C@@H](CC=C3C[C@@H](O[C@H]4C[C@H](OC)[C@H](O[C@H]5C[C@H](OC)[C@H](O[C@H]6C[C@H](OC)[C@H](O[C@H]7C[C@@H](OC)[C@H](O[C@@H]8O[C@H](CO)[C@@H](O)[C@H](O)[C@H]8O)[C@@H](C)O7)[C@@H](C)O6)[C@@H](C)O5)[C@@H](C)O4)CC[C@@]32C)[C@@]2(O)CC[C@H](C(C)=O)[C@@]12C (stereo not given in full) |  | 3.56% [at 9.29 µM] |  |
| CC(=O)OCC(=O)O[C@@H]1[C@H]2[C@@H](OC(=O)c3ccccc3)[C@@H](C)C[C@]2(O)[C@H](OC(C)=O)C2(C)[C@H]3CC(C)(C)C(=O)[C@@H]3CC1(OC(C)=O)[C@@H]2OC(C)=O (stereo not given in full) |  | -14.7% [at 17.3 µM] |  |
| CC1(C)C(O)CCC2(C)C1C(O)C=C1COC(=O)C12O (stereo not given) |  | 9.08% |  |
| c1ccc(Cc2ncc3c(n2)CCNCC3)cc1 | inactive |  |  |
| CC1(C)CC[C@]2(C(=O)O)CC[C@]3(C)C(=CCC4[C@@]5(C)C[C@@H](O)[C@H](O)C(C)(C)C5CC[C@]43C)[C@@H]2[C@@H]1O (stereo not given in full) |  | -3.96% [at 17.3 µM] |  |
| OCc1ccccc1O[C@@H]1O[C@H](CO)[C@@H](O)[C@H](O)[C@H]1O |  | 5.93% |  |
| COc1ccc(C(=O)O[C@H]2CC(C)=CC[C@@]3(C)[C@@H](OC(C)=O)C[C@@](O)(C(C)C)[C@H]23)cc1 |  | -2.94% [at 17.3 µM] |  |
| C=C[C@H]1[C@H](O[C@@H]2O[C@H](CO)[C@@H](O)[C@H](O)[C@H]2O)OC=C2C(=O)OCC[C@]21O | inactive |  |  |
| CN1C(=O)c2ccccc2NC(=O)[C@]12O[C@@H]2c1cccc(O)c1 |  | 8.4% |  |
